# The list is not random: actives were taken first. Their share in the collection is about 3%.
# LMP1 NFkB inh: inhibitors of Epstein-Barr LMP1-induced NF-kappaB reporter. 0.69% of 350,000 active. inhibition, % at 12.5 µM. LMP1-induced NF-kappaB luciferase reporter cells, luminescence; in the data active = inhibition above about 41%; inconclusive = no clear call, values can overlap the other calls;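 also: 0% = neutral control wells and 100% = reference inhibitor control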
# CF NFkB block: inhibitors of cystic fibrosis induced NF-kB | KKLEB NF-kB-GFP reporter, PAF-induced, GFP fluorescence overnight | inhibition, % at 5 µM | 0.86% of 360,000 active | AID 588850;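 active = at least 50% inhibition at 5 µM, scaled per plate between neutral and stimulator controls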;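 also: PAF is a Pseudomonas aeruginosa culture filtrate used as stimulus; plate controls were PAF-stimulated DMSO wells for no effect and unstimulated DMSO wells for full effect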
# KKLEB cytotox: reduces viability of KKLEB cystic fibrosis airway cells | KKLEB CF airway cells viability, ATPlite luminescence, overnight; hits give low values; cells stimulated with P. aeruginosa culture filtrate | activity change (cytotoxicity), % at 5 µM | 0.36% of 360,000 active | AID 602141;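 active = corrected activity change at or below -50% at 5 µM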
# TRPM1 prom inh: MITF TRPM1 promoter inhibition in SK-MEL-5 cells | SK-MEL-5 TRPM1 promoter luciferase, 24 h | 0.83% of 330,000 active | inhibition, % at 12.5 µM | AID 488899;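 active = mean inhibition across replicates of 60% or more, whatever share of single replicates reaches that level; inconclusive = some that reach 60%, reason not given; inactive = mean inhibition across replicates below 60%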
# Peg3 promoter: inhibitors of Peg3 promoter; HeLa PEG-Prom luciferase reporter, luminescence, overnight; inhibition, % at 20 µM; 1.7% of 360,000 active;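 active = inhibition of at least 50% at 20 µM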
# HIF-2a block: HIF-2a inhibition; AID 624352; 786-0 RCC cells HIF-2a reporter, luciferase luminescence, overnight; 0.72% of 360,000 active; inhibition, % at 18.8 µM;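 active = inhibition of the luminescence signal of 40% or more relative to plate controls, in a single-dose primary screen at 18.75 µM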
# The depositor's hits bear a star; ? = inconclusive; nt = no result given.
SMILES,LMP1 NFkB inh,CF NFkB block,KKLEB cytotox,TRPM1 prom inh,Peg3 promoter,HIF-2a block
O=C1NC(=O)C2C3OC(C(Br)C3Br)C12 (stereo not drawn),-11,-8,4,nt,7,6
CN(c1ccc(Cl)cc1)c1cc2c(c3c1ccn3C)C1CCC2O1 (stereo not drawn),nt,19,-2,nt,20,10
Cc1cccc(OCCN2C(=O)C(=O)c3cc(C)ccc32)c1,11,54*,-14,11,-76,-79
N=c1c2c(-c3ccccc3)c(-c3ccccc3)n(Cc3ccco3)c2ncn1CCO,-42,9,-17,43,93*,37
Oc1ccc(C[C@@H]2CNCCN2CCC23CC4CC(CC(C4)C2)C3)cc1,-10,8,-11,19,51*,1
COc1cc(C(c2sc3nc(C)nn3c2O)N2CCc3ccccc3C2)cc(OC)c1OC (stereo not drawn),86*,-12,12,-11,9,6
CC(C)(C)OC(=O)N1CCC(NC(=O)c2nc[nH]c2C(=O)NCC(=O)OCc2ccccc2)CC1,1,16,-2,-11,55*,3
CC(C)CN1CCN(C(=O)COC(=O)c2ccc(S(C)(=O)=O)c([N+](=O)[O-])c2)CC1,nt,79*,-7,nt,97*,94*
COc1ccc(CNC(=O)C2(C)Cc3c(-c4cccc(C(N)=O)c4)ccnc3O2)cc1OC (stereo not drawn),nt,-4,-14,nt,-22,-4
CCc1nc2ccc(C(=O)N(C)CCCN(C)C)cn2c1N(C)C(=O)C1CCCCC1,nt,16,4,nt,8,1
C=C(C)Cn1c2ccc(NC(=O)NCc3ccc(F)cc3)cc2c(=O)n1C,nt,-13,-2,nt,2,9
COC(=O)C1=C(C)N(Cc2ccccc2)C(=NCc2cccc(C(F)(F)F)c2)N[C@H]1c1cccc(F)c1,8,84*,-97*,94*,100*,10
CC1(Oc2cccnc2Cl)CCN(Cc2ccc(OC(F)(F)F)cc2)C1 (stereo not drawn),nt,26,2,nt,-2,-1
CCN(CC)CCNC(=S)Nc1ccc2nc(N3CCCC3)cc(C)c2c1,-27,1,-7,17,32,14
CCOc1cc(CNCCO)cc(Br)c1OCc1ccc(Cl)cc1,-22,4,-12,21,101*,-12
COc1ccc(CCNC(=O)CSc2ccccc2)cc1OC,8,-6,8,-3,14,7
O=C1NC[C@@H](CCCCN2C[C@H](Cc3ccc(O)cc3)N(CCc3ccc(O)cc3)C(=O)C2=O)N(CCc2ccc(O)cc2)C1=O,nt,nt,nt,nt,nt,1
CCOC(=O)Cn1cc(C#N)c2ccccc21,4,17,-14,4,3,11
CC(=O)N(Cc1c(C)nn(-c2ccccc2)c1Cl)c1ccc(Cl)cc1,7,18,-10,-1,22,29
CC1(C)OC(=O)C2=C(C[C@@H](C3CCCCC3)O[C@H]2c2ccccc2)O1,nt,nt,nt,nt,nt,-6
Cc1ccc(NC(=O)Cn2c(O)c(N=NC(=O)c3cc4ccccc4cc3O)c3ccccc32)cc1,-20,20,-35,40,97*,-46
C[N+](C)(C)C[C@H](O)CC(=O)[O-],51*,-23,16,-2,7,5
COc1cc(-c2coc3c(C(=O)NCc4ccc(N(C)C)cc4)cccc23)ccc1O,nt,-9,-34,nt,-27,-53
O=C1C(=Cc2ccccn2)CCc2ccccc21,-2,61*,-5,nt,-72,-77
CN(C)CCC1(c2ccccc2)CCN(C)C1=O (stereo not drawn),-5,-29,9,nt,-3,10
SMILES,LMP1 NFkB inh,CF NFkB block,KKLEB cytotox,TRPM1 prom inh,Peg3 promoter,HIF-2a block
FC(F)Sc1ccc(NC(=S)NCc2ccccc2)cc1,-3,-6,-4,-14,-47,-114
Cc1cccc(N(CC(=O)NCc2ccco2)S(=O)(=O)c2ccccc2)c1,-24,16,-11,nt,3,6
CC(=O)n1cc(CO)c2ccccc21,-8,-6,4,11,-8,19
COc1ccccc1NC(=O)Nc1nc(CC(=O)N2CCN(c3ccccc3F)CC2)cs1,6,-23,5,-11,52*,-18
Clc1cccc2c1Sc1ccccc1CC2N1CCNCC1 (stereo not drawn),-10,38,-25,29,108*,15
CC(Nc1c([N+](=O)[O-])c(=O)oc2ccccc12)C(Cl)c1ccccc1 (stereo not drawn),6,-8,4,38,50*,25
N#Cc1ccccc1C[C@H](N)C(=O)NC[C@H]1O[C@@H](n2cnc3c(N)ncnc32)[C@H](O)[C@@H]1O,nt,-3,1,nt,7,13
Cc1ccc(C(=O)CCS(=O)(=O)c2ccc(Br)cc2)cc1,-2,10,6,-7,22,12
C#CCOCCOCCOCCNc1nc(N2CCN(C(=O)CCCCCCCCCCNC(=O)Cn3cc(C[C@@H](C)O)nn3)CC2)nc(N2CCN(C(=O)CCCCCCCCCCNC(=O)[C@H](CCCCN)n3cc(C[C@@H](C)CC)nn3)CC2)n1,6,10,-23,83*,99*,4
CCOC(=O)c1c(-c2ccc(OC)cc2)csc1/N=C/C1=C(O)CCCC1=O,53*,18,-4,-4,19,22
CN1CCN(/N=C/c2ccc(N(c3ccccc3)c3ccccc3)cc2)CC1,87*,38,-43,-16,97*,90*
COc1ccc(NS(=O)(=O)c2cc(NC(=O)/C=C/c3cccs3)ccc2N2CCOCC2)cc1,12,-19,-9,7,50*,16
Cc1cc(C)nc(NC(=NCCc2c[nH]c3ccccc23)NC(=O)Nc2ccc(Cl)c(Cl)c2)n1,19,9,1,-3,19,15
O=C1CCC(C(=O)N2CCCCCC2)CN1CCc1ccc(Cl)cc1 (stereo not drawn),69*,-10,-7,0,-13,-22
COc1cccc(/C=N/Nc2nccnc2Cl)c1O,72*,-9,0,59,53*,-12
O=C(N/N=C/c1ccccc1O)C1CC(=O)N(c2ccc(F)cc2)C1 (stereo not drawn),-9,0,-1,17,52*,5
CN(C)CC(=O)Nc1ccc2c(c1)[C@H]1C[C@H](CC(=O)NCc3ccc4c(c3)OCO4)O[C@H](CO)[C@H]1O2,7,-24,9,nt,1,-7
Cc1cc(NC(=O)OC(C)(C)C)c(-n2nnnc2C(C(=O)c2ccccc2)N2CCOCC2)cc1C (stereo not drawn),nt,nt,nt,nt,nt,-10
Cc1nnc(SCC(=O)c2cc(C)n(-c3c(C)n(C)n(-c4ccccc4)c3=O)c2C)s1,-7,-22,-2,7,10,4
Cc1ccc(NC(=O)CSc2nnc(NC(=O)C(C)C)s2)c(C)c1,63*,-5,10,0,18,5
COc1ccc(CCC(=O)Nc2cc([N+](=O)[O-])ccc2OC)cc1,-3,3,-6,4,6,-1
O=C(O)c1cccc(NC(=S)N/N=C/c2ccccn2)c1,38,11,7,63*,-62,36
